About 83,000 compounds went through this panel and 20% of them were active in at least one assay; those are over-represented in the sample as a whole.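 For each line, cells grew in 96-well plates with the test compound present at a single concentration for 48 hours.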 Values without a mark were called inactive. The source made the active and inactive calls. Rule for the calls: active = growth percent below 10; inactive = the rest.
How the values were obtained:
Assay in all cases: NCI-60 one-dose screen, 48 h (100 = growth as untreated, 0 = no growth, -100 = all killed)
Conditions in all cases: 10 µM unless noted
MALME-3M melanoma = system: MALME-3M melanoma
MDA-MB-231 breast = system: MDA-MB-231 breast
RXF 393 renal = system: RXF 393 renal
SF-268 CNS = system: SF-268 CNS
SF-295 CNS = system: SF-295 CNS
SF-539 CNS = system: SF-539 CNS
UACC-257 melanoma = system: UACC-257 melanoma
M14 melanoma = system: M14 melanoma
HCT-15 colon = system: HCT-15 colon

Structure (SMILES) | growth (MALME-3M melanoma) | growth (MDA-MB-231 breast) | growth (RXF 393 renal) | growth (SF-268 CNS) | growth (SF-295 CNS) | growth (SF-539 CNS) | growth (UACC-257 melanoma) | growth (M14 melanoma) | growth (HCT-15 colon)
COc1ccc(-c2c3c(nn2-c2ccc(N)cc2)CCc2cnoc2-3)cc1OC | 106% | 88.5% | 93% | 90.8% | 85.4% | 94.5% | 112% | 97.8% | 85.6%
ClC1C2CC(c3ccccc32)C1Cl (stereo not drawn) | 126% | 107% | 110% | 110% | 123% | 95.8% | 112% | 103% | 109%
c1cncc(CNc2ccccc2-c2nnc(Nc3ccc4c(c3)OCO4)o2)c1 | 32.1% | 16.3% | -2.33% (active) | 33.5% | 5.25% (active) | 0.107% (active) | 56.2% | 9.13% (active) | 10.2%
O=C(CCc1nnc2sc(-c3ccc(Cl)cc3Cl)nn12)c1nc2ccccc2[nH]1 | -26.5% (active) | -54.2% (active) | -92.9% (active) | 15.2% | -37.4% (active) | -19% (active) | -69.9% (active) | -47.5% (active) | -31.8% (active)
O=C(CCc1nnc2sc(Cc3ccccc3Cl)nn12)c1nc2ccccc2[nH]1 | 112% | 76.5% | 90.9% | 84.9% | 103% | 107% | 102% | 99.2% | 92.3%
COc1ccc(-c2c(N)noc2-c2cc(OC)c3c(c2)OCCO3)cc1 | 81.2% | 27.5% | 39.2% | 26.8% | 12.8% | 4.21% (active) | 72.6% | -16.2% (active) | 15.7%
COc1cc(C2NC(c3ccc(Cl)cc3)C(C)C(=NC(=O)c3cnccn3)C2C)cc(OC)c1OC (stereo not drawn) | 79.8% | 104% | 93.8% | 97.2% | 106% | 89.8% | 120% | 96.9% | 81%
Cc1cc2cn3c4cccnc4[nH]c(=O)c3c2cc1C | 80.1% | 40.5% | 70.6% | 73.4% | 34.4% | 76.7% | 85.8% | 36.4% | -37.7% (active)
O=C(Nc1ccccc1Cl)c1cnc2ccc(C3CCNCC3)cn12 | 96.2% | 61.3% | 36.5% | 60.7% | 70.7% | 47% | 82.5% | 72.7% | 46.6%
CCCCCCC/C(=N\N=C(N)N)c1ccc(O)cc1 | 50.6% | -22.5% (active) | -35.5% (active) | 45% | 55.7% | 63.5% | 27.1% | 24.9% | 64%
COc1ccc(/C=C/C(=O)Nc2cccnc2Nc2ccc(F)cc2)cc1 | 122% | 91.7% | 102% | 112% | 87.9% | 93.7% | 97.9% | 103% | 102%
Cc1cc([N+](=O)[O-])c(C)cc1C(=O)O | 102% | 110% | 112% | 99.8% | 96.9% | 98.5% | 105% | 100% | 97.3%
COc1ccc2c(c1)nc(N)c1c3ccccc3cn21 | 65.2% | 85.5% | 77.1% | 81% | 79.5% | 94.3% | 85.9% | 63.1% | 56.4%
COc1cc2c(c(OC)c1OC)-c1ccc(NN(C(=O)c3ccccc3)C(=O)c3ccccc3)c(=O)cc1[C@@H](NC(C)=O)CC2 (tested in a mixture with another compound) | 39.4% | 51.2% | 38.5% | 48.9% | -30.7% (active) | 15.4% | 58.4% | 4.01% (active) | 48.8%
O=C(/C=C/c1cccnc1)NCCCCC1CCCN(C(=O)c2ccccc2)C1 (stereo not drawn) | 83.7% | 82.6% | 109% | 74% | 4.84% (active) | 28% | 109% | 18.7% | 42%
NC(N)=NC(N)=NCCCc1ccccc1 | 63.9% [100 µM] | 69% [100 µM] | 72.4% [100 µM] | 59.5% [100 µM] | 49.4% [100 µM] | 66.5% [100 µM] | 62.8% [100 µM] | 76.6% [100 µM] | 80.3% [100 µM]
Oc1ccc(Cc2ccc(O)c(C3CC(c4ccc(Cl)cc4)=NN3)c2)cc1C1CC(c2ccc(Cl)cc2)=NN1 (stereo not drawn) | 29.7% | 12.7% | 66.5% | 29.8% | -26.9% (active) | 40.7% | 23.7% | 24.5% | 17.2%
COc1ccc2c(c1)nc(N)c1c3cc(OC)c(OC)cc3cn21 | 71.3% | 83.8% | 46.3% | 55.1% | 31% | 78.6% | 94.8% | 31.6% | 30.4%
Cn1cc(-c2nc(-c3c[nH]c4ncc(F)cc34)cs2)c2cccnc21 | 101% | 68.8% | 98.3% | 116% | 107% | 113% | 119% | 86.6% | 97.1%
CC(C)[C@]12O[C@H]1[C@@H]1O[C@]13[C@]1(O[C@H]1C[C@H]1C4=C(CC[C@@]13C)C(=O)OC4)[C@@H]2OC(=O)CN(C)C | -45.2% (active) | 27.8% | -61.9% (active) | -10.2% (active) | -27.6% (active) | -23% (active) | -2.52% (active) | -74.2% (active) | 9.18% (active)
Cn1cc(-c2csc(-c3c[nH]c4ncccc34)n2)c2cc(F)cnc21 | 95.5% | 57% | 59.8% | 91.7% | 74.3% | 90.9% | 96.2% | 58.7% | 61.3%
CC[N+](C)(CC)CCCC(C)Nc1ccnc2cc(Cl)ccc12 (stereo not drawn) | 104% | 114% | 125% | 91.4% | 108% | 105% | 107% | 109% | 110%
C=Cc1nn2c(CCC(=O)c3nc4ccccc4[nH]3)nnc2s1 | 108% | 101% | 106% | 101% | 99.7% | 113% | 110% | 92.9% | 101%
CN1C(=O)C(=Cc2cn(Cc3ccccc3)c3ccc(Br)cc23)C(=O)N(C)C1=O | 113% | 105% | 57.6% | 96.7% | 75.8% | 97.5% | 99.1% | 99.8% | 95.4%
Cc1c(C(N)=O)sc2c1C(=O)N(Cc1ccccc1)C1=NN=C(c3ccc(Cl)cc3)CN12 | 58.9% | 37.3% | 51.3% | 38.6% | 29.1% | 53.2% | 59.8% | 41.5% | 22.6%
COc1cc(C(=O)/C=C/c2cccnc2Nc2ccccc2)cc(OC)c1OC | -71.5% (active) | -61.1% (active) | -97.4% (active) | -81.1% (active) | 17.3% | -54.8% (active) | -88.2% (active) | -70% (active) | -33.7% (active)
CC(=O)c1ccc2c3c(n(C)c2c1)CCCC3 | 118% | 101% | 112% | 101% | 97.7% | 98% | 116% | 108% | 105%

Reference: PubChem BioAssay (NCI)
